PKA kinase inh: inhibitors of human PKA kinase activity, primary screen, biochemical, ATP-depletion luminescence, Kemptide substrate; 65,000 tested, 0.1% active; cAMP-dependent protein kinase catalytic subunit alpha (Homo sapiens), P17612; PKA Kemptide phosphorylation, Kinase-Glo ATP luminescence; AID 524, 2006; inhibition, % at 6 µM;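 active = inhibition above the screen-wide mean inhibition plus 3 SD, cut at about 21% in these data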
TNAP act mid DEA: human TNAP enzyme activators, primary screen, biochemical, luminescent, intermediate phosphate acceptor level; 64,000 tested, under 10 active; activation factor at 20 µM; purified TNAP, CDP-star luminescence, 100 mM DEA, 30 min; hits give high values; scale: 0 levamisole-inhibited, 1 vehicle-only enzyme; AID 813, 2007;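 active = activation factor of at least 2 at 20 µM, relative to controls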
ROCK2 blocker: inhibitors of human ROCK2 kinase, primary screen, biochemical, high-throughput, luminescence. Rho-associated protein kinase 2 (Homo sapiens), O75116. purified ROCK2, Kinase-Glo ATP depletion luminescence. inhibition, % at 6 µM. 60,000 tested, 0.35% active;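 active = inhibition above the screen-wide mean inhibition plus 3 SD, cut at about 18% in these data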;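 note: plate controls were DMSO wells for no effect and Y-27632 control wells after no-enzyme background subtraction for full effect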
Target sequence (O75116 whole entry, looked up): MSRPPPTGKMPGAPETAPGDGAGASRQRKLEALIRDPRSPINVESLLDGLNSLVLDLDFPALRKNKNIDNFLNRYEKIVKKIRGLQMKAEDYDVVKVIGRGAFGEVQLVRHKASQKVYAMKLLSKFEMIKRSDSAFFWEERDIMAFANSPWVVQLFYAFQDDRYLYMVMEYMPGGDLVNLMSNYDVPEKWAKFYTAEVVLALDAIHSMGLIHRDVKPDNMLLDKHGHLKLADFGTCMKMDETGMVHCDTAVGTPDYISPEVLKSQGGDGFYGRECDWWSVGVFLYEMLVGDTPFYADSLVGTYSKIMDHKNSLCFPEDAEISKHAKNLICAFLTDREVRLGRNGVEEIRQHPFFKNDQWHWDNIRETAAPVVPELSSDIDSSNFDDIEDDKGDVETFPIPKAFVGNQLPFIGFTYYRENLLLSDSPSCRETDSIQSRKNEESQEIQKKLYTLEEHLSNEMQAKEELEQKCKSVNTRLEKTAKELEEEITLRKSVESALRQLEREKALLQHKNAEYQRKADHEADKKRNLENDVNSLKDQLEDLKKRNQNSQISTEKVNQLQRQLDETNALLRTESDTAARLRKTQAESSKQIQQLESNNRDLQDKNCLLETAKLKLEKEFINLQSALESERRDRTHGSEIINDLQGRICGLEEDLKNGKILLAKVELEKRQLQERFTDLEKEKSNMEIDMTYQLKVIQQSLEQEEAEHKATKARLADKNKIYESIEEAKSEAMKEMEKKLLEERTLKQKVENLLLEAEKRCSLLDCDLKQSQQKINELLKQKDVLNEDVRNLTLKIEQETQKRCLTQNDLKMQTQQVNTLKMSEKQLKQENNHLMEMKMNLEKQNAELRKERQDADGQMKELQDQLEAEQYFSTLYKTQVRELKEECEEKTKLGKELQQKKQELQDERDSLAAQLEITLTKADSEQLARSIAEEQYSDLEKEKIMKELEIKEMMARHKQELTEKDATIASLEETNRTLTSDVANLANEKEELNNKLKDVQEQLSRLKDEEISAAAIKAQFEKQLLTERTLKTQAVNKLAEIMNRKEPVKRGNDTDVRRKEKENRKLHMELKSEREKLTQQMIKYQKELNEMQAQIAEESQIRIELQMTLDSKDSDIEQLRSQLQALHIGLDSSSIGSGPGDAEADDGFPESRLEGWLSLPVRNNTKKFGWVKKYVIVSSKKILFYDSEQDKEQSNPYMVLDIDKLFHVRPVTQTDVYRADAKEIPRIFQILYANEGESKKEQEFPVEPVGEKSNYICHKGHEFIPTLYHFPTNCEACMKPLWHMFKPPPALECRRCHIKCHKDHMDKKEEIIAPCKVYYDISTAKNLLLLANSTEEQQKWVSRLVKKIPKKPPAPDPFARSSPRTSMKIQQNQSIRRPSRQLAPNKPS
* marks the source's active call; other numbers are inactive results; nt = not tested or not shown. This is one part of a sample in which hits are shown more often than they occur.

SMILES | PKA kinase inh | TNAP act mid DEA | ROCK2 blocker
N#Cc1cc2c(nc1SCc1ccncc1)CCC2 | 0 | 0.9 | 58*
COc1ccccc1N1CSC2=C(C#N)C(c3ccc(SC)cc3)CC(=O)N2C1 (stereo not given) | 6 | 0.9 | 6
Cc1ccccc1C(=O)Nc1cccc(NC(=O)Cn2cnc3c(=O)n(C)c(=O)n(C)c32)c1 | 6 | 0.9 | 2
N#Cc1cn(CC(=O)NCCc2c[nH]c3ccccc23)c2ccccc12 | 6 | 0.9 | 6
CCN(CC)S(=O)(=O)c1cccc(-c2nnc(SCc3nnc(-c4cccs4)o3)n2N)c1 | 0 | 0.9 | nt
COc1ccc(CNc2ccc3cn[nH]c3c2)c(OC)c1OC | nt | 1.1 | nt
O=c1ccc(=O)n2n1CC(O)C2 | 14 | 0.9 | 22*
N#CCSc1nc2c(cc1C#N)CCCCCC2 | 4 | 0.9 | 10
CC(=O)C(Sc1nc(-c2ccco2)nc2c1c(=O)n(C)c(=O)n2C)C(=O)N(C)C (stereo not given) | 3 | 0.9 | 0
COC(=O)c1[nH]c2cccc(Cl)c2c1NC(=O)CN(C)C1CCCCC1 | -6 | 0.8 | -1
Cn1cc(Cl)c(-c2nc3ccccc3[nH]2)n1 | 8 | 0.9 | nt
Nc1ccc2cn[nH]c2c1 | 8 | 0.9 | 23*
CCCn1c(NC(=O)c2cccc(S(=O)(=O)N3CCCC3)c2)nc2ccccc21 | 12 | 1 | 32*
Nc1nonc1-c1nc2ccccc2[nH]1 | 19 | 0.9 | 61*
Cc1ccc(C(C)C)c(OCCNc2nc3c(c(=O)n(C)c(=O)n3C)n2C)c1 | 2 | 0.9 | 2
Cc1ccc2c(CSc3nc4ccccc4c(=O)n3CCCO)cc(=O)oc2c1 | -5 | 1 | -3
N#Cc1cccc(NC(=O)NCCc2c[nH]c3ccccc23)c1 | 8 | 0.9 | 22*
O=C(Nc1ccc(N2CCOCC2)cc1)Nc1ccc2nc(-c3ccco3)c(-c3ccco3)nc2c1 | 4 | 0.7 | 42*
CCCn1c(NC(=O)c2ccccc2)nc2ccccc21 | 3 | 0.9 | 2
CN(C)c1ccc(C2C3C(=O)NC(=O)C3ON2c2ccc(Cl)cc2)cc1 (stereo not given) | 7 | 0.8 | 1
COCCN(CCOC)S(=O)(=O)c1ccc(C(=O)Nc2nc(-c3ccncc3)cs2)cc1 | 12 | 0.9 | 19*
Nc1c(C(=O)NCc2ccco2)sc2nc3c(cc12)C(=O)CCC3 | 9 | 0.9 | 5
Cc1ccc(SCc2nc(-c3ccccc3)no2)cc1 | -6 | 0.8 | -4
Cc1ccc2c(c1)N(CCC(=O)NCCCOC(C)C)C(=O)C(C)O2 (stereo not given) | -6 | 0.9 | -3
CCn1c(SCc2ccc(OC)cc2)nnc1-c1ccncc1 | 4 | 0.9 | 2
SMILES | PKA kinase inh | TNAP act mid DEA | ROCK2 blocker
CCn1cc(C(=O)Nn2cnnc2)c(=O)c2ccc(C)nc21 | 7 | 0.9 | 20*
COCCN(CCOC)S(=O)(=O)c1ccc(C(=O)Nc2nc(C)c(C(C)=O)s2)cc1 | -5 | 0.9 | -3
COc1ccc2c(Cl)c(C(N)=O)sc2c1 | 29* | 0.9 | 50*
Cc1nccc2[nH]c(=O)c(C(=O)NC3CCN(Cc4ccccc4)CC3)cc12 | 10 | 0.9 | 3
CCn1c(SCC(=O)Nc2nc(C)c(C(=O)OC)s2)nnc1C(C)C | -3 | 0.9 | -1
O=C(c1ccc2nc(-c3ccco3)c(-c3ccco3)nc2c1)N1CCN(c2ccccc2)CC1 | 2 | 0.9 | -6
O=C1CC(C(=O)N2CCN(c3ccc(F)cc3)CC2)CN1CCc1ccccc1 (stereo not given) | 5 | 1 | 4
COc1ccc2cc3c(N)c(C(=O)NCc4ccco4)sc3nc2c1 | -6 | 0.9 | 20*
CC(C)CCN1CC(C(=O)N2CCN(c3ccc(F)cc3)CC2)CC1=O (stereo not given) | 3 | 0.9 | 129*
COc1cccc(C2C(C(N)=O)=C(C)Nc3nc(-c4ccccc4Cl)nn32)c1 (stereo not given) | 4 | 0.7 | -5
CCn1cc(C(=O)NCCOC)c(=O)c2ccc(C)nc21 | 0 | 0.9 | -1
COc1ccc2c(Cl)c(-c3nnc(SCC(N)=O)n3C)sc2c1 | 3 | 0.9 | 0
Cc1ccc(SCc2nc(-c3ccncc3)no2)cc1 | 21* | 0.9 | 24*

High-throughput results: PubChem BioAssay, several laboratories
